These results are taken from PubChem BioAssay (NCI).

This is part of a sample that, as a whole, favours compounds with a hit. Of some 83,000 tested, about 20% had one in any assay.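 Treatment: one concentration, 48 hours, 96-well format. Scoring: percent growth, with anything below 10 considered active.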 A number with no mark means an inactive call. The source made the active and inactive calls.

Some test systems named below: HCT-15 colon; HT29 colon; SNB-75 CNS; SNB-19 CNS; U251 CNS; PC-3 prostate; SK-MEL-5 melanoma; UACC-62 melanoma; SK-MEL-28 melanoma; SK-MEL-2 melanoma; EKVX NSCLC; SN12C renal; UO-31 renal; TK-10 renal; ACHN renal; CAKI-1 renal; CCRF-CEM leukemia; MOLT-4 leukemia; LOX IMVI melanoma; A498 renal.
What all share (assay): NCI-60 one-dose screen, 48 h (100 = growth as untreated, 0 = no growth, -100 = all killed)
Settings in all cases: 10 µM unless noted

On to `O=S(=O)(Nc1ccc(-n2cnc3cc(-c4ccc(O)cc4)ccc32)cc1)c1ccccc1`, for which the growth was 87.2% in the assay with HCT-15 colon; 95.3% in the assay with HT29 colon; 88.1% with SNB-75 CNS; 90.1% with SNB-19 CNS; 65.2% in the assay with U251 CNS; 90.7% in the assay with PC-3 prostate. The growth in the assay on SK-MEL-5 melanoma was 66.8%; in the assay with UACC-62 melanoma it was 82.3%; with SK-MEL-28 melanoma, 104%; in the assay with SK-MEL-2 melanoma it was 83.2%; in the assay on EKVX NSCLC it was 98.4%; in the assay on SN12C renal, 73.4%. For the same compound, the growth in the assay with UO-31 renal is 51.3%; in the assay on TK-10 renal it was 113%; in the assay with ACHN renal, 80.6%; in the assay with CAKI-1 renal, 68.7%; in the assay with CCRF-CEM leukemia, 69.9%; with MOLT-4 leukemia, 71.7%.
For `O=C1OC(Cc2ccccc2)C1c1ccccc1` (configuration not stated), the growth in the assay with HCT-15 colon was 101%; in the assay with HT29 colon it was 106%; in the assay on SNB-75 CNS, 92.1%; with SNB-19 CNS, 99.1%; with U251 CNS it was 97.5%; in the assay with PC-3 prostate, 106%. Besides, the growth with SK-MEL-5 melanoma is 98.9%; in the assay with UACC-62 melanoma, 94.2%; with LOX IMVI melanoma, 99.3%; with SK-MEL-2 melanoma, 102%; in the assay with EKVX NSCLC it was 97.5%; in the assay on SN12C renal, 97.7%. In addition, the growth in the assay on UO-31 renal is 89%; in the assay on TK-10 renal it was 89.4%; in the assay on ACHN renal, 104%; with CAKI-1 renal, 97%; in the assay with CCRF-CEM leukemia, 109%; in the assay with MOLT-4 leukemia it was 101%.
`COc1ccc(/C=C2\COc3ccc(-c4ccccc4)cc3C2=O)c(OC)c1`: the growth is 84.3% in the assay with HCT-15 colon; 76.7% with HT29 colon; 65.5% in the assay with SNB-75 CNS; 103% with SNB-19 CNS; 84.6% with U251 CNS; 78.2% with PC-3 prostate. For the same compound, the growth was 81.2% in the assay with SK-MEL-5 melanoma; 74.1% in the assay on UACC-62 melanoma; 108% in the assay on SK-MEL-28 melanoma; 101% in the assay with SK-MEL-2 melanoma; 161% with EKVX NSCLC; 83.8% with SN12C renal. The growth in the assay on UO-31 renal is 86.2%; with TK-10 renal it was 94.8%; in the assay on ACHN renal it was 93%; in the assay with CAKI-1 renal, 116%; in the assay with A498 renal, 128%; in the assay with CCRF-CEM leukemia, 71.2%. Further, in the assay on MOLT-4 leukemia, the growth was 57.9%.
As to `C=C(C)[C@@H]1CC[C@]2(C(=O)N3CCN(C)CC3)CC[C@]3(C)[C@H](CC[C@@H]4[C@@]5(C)C/C(=C/c6cccnc6)C(=O)C(C)(C)[C@@H]5CC[C@]43C)[C@@H]12`, the growth in the assay with HCT-15 colon was 44.5%; with HT29 colon, 20.9%; in the assay on SNB-75 CNS, 79.7%; in the assay on SNB-19 CNS, 68.7%; in the assay on U251 CNS, 52.3%; with PC-3 prostate it was 18.6%. The growth with SK-MEL-5 melanoma is 68.6%; with UACC-62 melanoma it was 81.4%; with SK-MEL-28 melanoma, 83.1%; in the assay on SK-MEL-2 melanoma, 82.8%; with EKVX NSCLC, 83.8%; in the assay on SN12C renal, 57.6%. Also, the growth in the assay with UO-31 renal was 57.2%; with TK-10 renal, 101%; in the assay with ACHN renal, 71.7%; with CAKI-1 renal, 79.8%; in the assay with CCRF-CEM leukemia it was 28.9%; with MOLT-4 leukemia, 14.9%.
As for `C#CCNC(=O)c1cccc2c1cc(C)n2-c1nc2c(c(NCc3ccccc3)n1)CCCC2`, the growth in the assay on HCT-15 colon is -60.1% (active); in the assay on HT29 colon, 0.876% (active); in the assay with SNB-75 CNS, 5.33% (active); in the assay on SNB-19 CNS, -24.9% (active); in the assay on U251 CNS, -71.6% (active); in the assay with PC-3 prostate, -18.2% (active). The growth in the assay with SK-MEL-5 melanoma is -94.3% (active); in the assay with UACC-62 melanoma, -60.6% (active); in the assay on SK-MEL-28 melanoma it was -6.03% (active); with SK-MEL-2 melanoma it was -38% (active); in the assay with EKVX NSCLC, -30.4% (active); in the assay with SN12C renal it was -41.3% (active). Besides, the growth in the assay on UO-31 renal is -63.8% (active); in the assay with TK-10 renal, -15% (active); in the assay on ACHN renal, 3.27% (active); in the assay on CAKI-1 renal it was 3.06% (active); with CCRF-CEM leukemia, 5.3% (active); with MOLT-4 leukemia, -8.18% (active).
As to `CCOc1ccc(/C=N/Nc2cc(C)nc3ccc(Br)cc23)cc1`, the growth in the assay on HCT-15 colon is 57.9%; with HT29 colon, 100%; in the assay with SNB-75 CNS it was 99.9%; in the assay with SNB-19 CNS, 99.7%; with U251 CNS, 77.5%; with PC-3 prostate, 81.4%. The growth with SK-MEL-5 melanoma is 84.9%; in the assay on UACC-62 melanoma it was 90.5%; in the assay on SK-MEL-28 melanoma, 91.6%; in the assay on SK-MEL-2 melanoma it was 117%; in the assay on EKVX NSCLC it was 83.5%; with SN12C renal, 82.6%. Moreover, the growth in the assay on UO-31 renal is 73.4%; in the assay on TK-10 renal it was 112%; in the assay with ACHN renal it was 96.3%; in the assay on CAKI-1 renal, 95.2%; with CCRF-CEM leukemia it was 38.9%; in the assay on MOLT-4 leukemia it was 76.2%.
With `O=C1c2cccc3c(-c4ccc5c(c4)ncn5C4CCCCC4)ccc(c23)C(=O)N1c1nc2ccccc2s1`, the growth in the assay on HCT-15 colon was 59.5%; in the assay with HT29 colon, 84%; in the assay with SNB-75 CNS, 75.2%; in the assay with SNB-19 CNS, 94.6%; in the assay on U251 CNS, 86.9%; in the assay with PC-3 prostate, 73.2%. The growth was 74.6% in the assay with SK-MEL-5 melanoma; 73% with UACC-62 melanoma; 96.6% in the assay with SK-MEL-28 melanoma; 81.4% in the assay with SK-MEL-2 melanoma; 76.4% in the assay with EKVX NSCLC; 83.7% in the assay on SN12C renal. The growth with UO-31 renal was 56.3%; in the assay with TK-10 renal, 99.6%; in the assay with ACHN renal, 84.7%; in the assay on CAKI-1 renal it was 72.8%; in the assay on A498 renal, 121%; in the assay with CCRF-CEM leukemia it was 83%. In addition, the growth in the assay on MOLT-4 leukemia is 81.1%.
For the compound `C=C(C)[C@@H]1CC[C@]2(C(=O)N3CCN(C)CC3)CC[C@]3(C)[C@H](CC[C@@H]4[C@@]5(C)CC[C@H](O)C(C)(C)[C@@H]5CC[C@]43C)[C@@H]12`, the growth with HCT-15 colon was -83.9% (active); with HT29 colon, -90.4% (active); in the assay on SNB-75 CNS it was -93.2% (active); in the assay with SNB-19 CNS, -52% (active); in the assay on U251 CNS, -84.8% (active); in the assay with PC-3 prostate, -70.7% (active). For the same compound, the growth is -67.7% (active) with SK-MEL-5 melanoma; -82.9% (active) in the assay on UACC-62 melanoma; -85.1% (active) in the assay with SK-MEL-28 melanoma; 61.8% in the assay with SK-MEL-2 melanoma; 92.5% in the assay on EKVX NSCLC; -74.2% (active) with SN12C renal. The growth in the assay on UO-31 renal is -86.1% (active); in the assay on TK-10 renal, -93.3% (active); in the assay with ACHN renal it was -92% (active); in the assay with CAKI-1 renal, -84% (active); with A498 renal it was 98.7%; in the assay on CCRF-CEM leukemia, -36.6% (active). In addition, in the assay with MOLT-4 leukemia, the growth was -35.7% (active).
